Results filed as inconclusive are left out. A call without a number means that no potency is given here. Active and inactive are the calls of the source. Calls follow the shape of the dose curve; as a rule, active = well fitted inhibition curve with a large enough effect; inconclusive = small, poorly fitted or top-dose-only effect; inactive = no such curve, though single readings can be large or run the other way.
Potency is read from the fitted curve at half-maximal effect.

N-terminal Xaa-Pro-Lys N-methyltransferase 1 (Homo sapiens), sequence (Q9BV86 whole entry, looked up): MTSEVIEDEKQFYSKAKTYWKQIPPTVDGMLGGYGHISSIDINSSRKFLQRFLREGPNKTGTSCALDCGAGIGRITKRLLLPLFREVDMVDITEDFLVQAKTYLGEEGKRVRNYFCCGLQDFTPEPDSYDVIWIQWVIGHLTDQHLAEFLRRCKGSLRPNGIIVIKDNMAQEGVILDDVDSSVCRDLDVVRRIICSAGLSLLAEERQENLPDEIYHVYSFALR

The experiment has as its target N-terminal Xaa-Pro-Lys N-methyltransferase 1 (Homo sapiens) (UniProt Q9BV86). As to the kind of experiment: qHTS Assay for Inhibitors of N-terminal methyltransferase 1 (NTMT1): MTaseGlo Confirmatory Screen, Round 2. The following applies: NTMT1 enzyme, MTase-Glo SAH luminescence; series mostly up to 57.4 µM. Summed up: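 NTMT1 (125 nM) with 100 µM SAM was preincubated ~15 min with compound, then 1 µM SPKRIA peptide was added for 30 min at RT. SAH was detected by MTase-Glo luminescence, normalized to no-enzyme and DMSO controls, and fitted to a 4-parameter Hill equation.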
Background: Quantitative high-throughput screening tests each substance at several concentrations.
On to `O=S(=O)(c1cccc2c(Cl)cccc12)N1CCCNCC1`, for which the Potency result is “inactive”.

`N#C/C(=C\c1ccc(O)c(O)c1)C(=O)c1ccc(O)c(O)c1`: the Potency result is “inactive”. As for `COc1cc2c(NC3CCN(C)CC3)cc(N3CCCCN(C)CC3)cc2cc1OCCOCCN(C)C`, the entry is “inactive”.

`Cc1nn(-c2ccccc2)c(C)c1/C=N/N1CCN(Cc2ccccc2)CC1`: the Potency entry is “inactive”. As for `COc1cccc(OC)c1OCCNCC1CSc2ccccc2O1` (stereo unspecified), the entry is “inactive”; as for `Nc1nc(Cl)nc2c1ncn2[C@@H]1O[C@H](COP(=O)(O)OP(=O)(O)OP(=O)(O)O)[C@@H](O)[C@H]1O`, “inactive”. As for `COc1cc2c(NC3CCN(CC4CCCCC4)CC3)nc(N3CCCCC3)nc2cc1OCCCN1CCCCC1`, the entry is “inactive”; as for `COC(=O)[C@H]1[C@H]2C[C@H]3c4[nH]c5ccccc5c4CCN3C[C@H]2CC[C@@H]1O`, “inactive”. In the case of `N#C/C(=C\c1ccc(O)c(O)c1)C(=O)Nc1ccccc1` it was “inactive”; in that of `Nc1nc(Nc2ccccc2)nc2c1ncn2[C@@H]1O[C@H](CO)[C@@H](O)[C@H]1O`, “inactive”; in that of `Cc1cc(C)c(/C=C2\C(=O)Nc3ccccc32)[nH]1`, “inactive”. Take `NC[C@@H]1O[C@H](C23CC4CC(CC(C4)C2)C3)Cc2c1ccc(O)c2O`: the Potency result is “inactive”. As for `Nc1ncnc2c1ncn2[C@H]1O[C@@H](CNS(=O)(=O)NC(=O)c2cccc(-c3noc(-c4ccccc4F)n3)c2)[C@H](O)[C@@H]1O`, the figure is 2000 nM (active). In the case of `CCN(CC)C(=S)SSC(=S)N(CC)CC`, the Potency entry was “inactive”. In the case of `Oc1ccc2ccccc2c1SSc1c(O)ccc2ccccc12` it was “inactive”; in that of `CC(C)COCC(CN(Cc1ccccc1)c1ccccc1)N1CCCC1` (stereo unspecified), “inactive”.

For the origin of these results see PubChem BioAssay AID1347147 (National Center for Advancing Translational Sciences (NCATS), 2019).
